Rac1 act GTP bind = GTP binding modulators of activated mutant Rac1, primary screen, biochemical, bead-based flow cytometry, multiplex, fluorescent GTP | GST-Rac1 activated beads; actives lie on both sides; 100% means binding = to untreated wells | percent activity (GTP binding), % at 10 µM | 0.11% of 190,000 active | AID 764, 2007;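 active = GTP binding at least 20 percentage points away from the 100% baseline, in either direction, so actives lie on both sides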
Rab2A wt mod = modulators of GTP binding to Rab2A wildtype, primary screen, biochemical, dog, bead-based flow cytometry, multiplex. AID 760, 2007. GST-Rab2 wt beads, Bodipy-GTP binding. Ras-related protein Rab-2A (Canis lupus familiaris), P61105. 0.19% of 190,000 active. GTP binding activity, % at 10 µM;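 active = GTP binding activity at least 20 points away from 100%, either lowered or raised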
Rab7 wt modul = modulators of GTP binding to Rab7, primary screen, biochemical, wildtype, multiplex bead flow cytometry; 0.055% of 190,000 active; Rab7 GTPase wild type (dog), Bodipy-FL-GTP binding; GTP binding activity (percent of control), % at 10 µM; GST-Rab7 beads, fluorescent GTP binding; actives lie on both sides; untreated = 100%, excess cold GTP = 0%;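 active = fluorescent GTP binding to Rab7 beads changed by at least 20 points from the 100% baseline, either direction, mostly lower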;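 note: median green fluorescence of bound Bodipy-FL-GTP per Rab7 bead population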
Rac1 wt modul = wildtype Rac1 GTP binding modulators, primary screen, biochemical, GST-Rac1 beads, flow cytometry, multiplex; Ras-related C3 botulinum toxin substrate 1 (Homo sapiens), P63000; fluorescent GTP binding; actives lie on both sides; 0 = cold GTP competed, 100 = untreated; GTP binding activity (% of control), % at 10 µM; 0.27% of 190,000 active; AID 757, 2007;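 active = GTP binding activity at least 20 points away from the 100% control level, either lower or higher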
Cdc42 wt = modulators of GTP binding to wildtype Cdc42, primary screen, biochemical, multiplex bead flow cytometry, Bodipy-GTP; 0.2% of 190,000 active; percent activity (GTP binding), % at 10 µM; GST-Cdc42 beads; actives lie on both sides;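 active = percent activity GTP binding at least 20 points away from the 100% baseline, either down as inhibitor or up as activator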;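 note: median bead fluorescence of bound Bodipy-FL-GTP at 100 nM; below 100% means less GTP binding so inhibitor and above means activator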
Target sequence (P60953 whole entry, looked up): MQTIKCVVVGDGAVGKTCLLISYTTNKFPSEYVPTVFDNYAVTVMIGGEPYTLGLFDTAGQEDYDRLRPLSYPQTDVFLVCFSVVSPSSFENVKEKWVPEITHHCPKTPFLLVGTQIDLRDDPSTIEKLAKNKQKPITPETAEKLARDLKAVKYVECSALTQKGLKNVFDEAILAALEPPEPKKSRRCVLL
HRas wt GTP bind = modulators of GTP binding to HRas wildtype, primary screen, biochemical, bead-based flow cytometry, multiplex. 0.14% of 190,000 active. GTPase HRas (Homo sapiens), P01112. GTP binding activity, % at 10 µM. GST-Ras wt beads, Bodipy-FL-GTP binding; actives lie on both sides;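 active = GTP binding activity at least 20% away from the 100% baseline, either lowered as inhibitor or raised as activator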
Target sequence (P01112 whole entry, looked up): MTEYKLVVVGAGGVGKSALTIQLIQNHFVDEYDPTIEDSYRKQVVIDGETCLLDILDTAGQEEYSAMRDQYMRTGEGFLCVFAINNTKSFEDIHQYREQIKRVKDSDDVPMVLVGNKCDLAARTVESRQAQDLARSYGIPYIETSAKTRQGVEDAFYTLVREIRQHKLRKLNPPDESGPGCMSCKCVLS
Each line names hits and unclear results; the compound was inactive in the other large screens; [ ] = dose if it differs, or a comment. Shown are actives, neighbours in structure and some others; about 0.37% of the full set was active somewhere.

Cc1nnc2ccc(-c3ccc(NC(=O)c4ccco4)cc3)nn12	Rac1 wt modul 75
COc1cccc(C2CC(c3ccccc3)Nc3ncnn32)c1 (stereo not given)	Rac1 wt modul 123.0[activator]
COc1cc(/C=N/NC(=O)c2cnn3c(C)cc(-c4ccccc4)nc23)ccc1O	none
Cn1nnc(NC(=S)NC(=O)c2ccc(-c3ccc(Br)cc3)o2)n1	Rac1 wt modul 76
C(=N\Nc1nn2cnnc2c2ccccc12)/c1ccco1	Rab2A wt mod 72, Cdc42 wt 77, HRas wt GTP bind 75
COc1cccc(CN2CCN(Cc3cccc4nonc34)CC2CCO)c1 (stereo not given)	none
Cc1ccc(-c2nnc3c4ccccc4c(C)nn23)cc1S(=O)(=O)N1CCN(CCO)CC1	Rab2A wt mod 79
Clc1ccc(CNc2ccc3nnc(-c4ccccc4)n3n2)cc1	none
CS(=O)(=O)N(Cc1ccccc1)c1ccc(C(=O)Nc2cccnc2)cc1	none
COc1ccc(C(=O)CSc2ccc3nnc(-c4cccnc4)n3n2)cc1	none
Nc1c(S(=O)(=O)c2ccccc2)c2nc3ccccc3nc2n1C1CC1	Rac1 wt modul 78.0
Cc1ncc(CC(=O)n2cc(C(=O)c3cc(F)ccc3O)cn2)s1	none
CCC(SC1=N/C(=C/c2ccccc2)C(=O)N1c1ccccc1)C(=O)Nc1cc(C)on1 (stereo not given)	none
CCC(COC)NCc1cn(-c2ccc(OC)cc2)nc1-c1cccc(F)c1 (stereo not given)	none
CC(CCCC(C)(C)O)CC1C2=C(CCCC2=O)OC2=C1C(=O)CCC2 (stereo not given)	none
O=C(COc1ccccc1-c1ccccc1)N/N=C/c1ccncc1	Rac1 act GTP bind 55, Rab2A wt mod 61, Rab7 wt modul 58, Rac1 wt modul 55, Cdc42 wt 60, HRas wt GTP bind 59
COC(=O)c1ccc(N=Cc2c(C(F)(F)F)[nH][nH]c2=O)cc1	none
CCOC(=O)c1ccccc1NC(=O)Cn1c(-c2nonc2N)nc2ccccc21	none
Nc1nc2c(c(=O)[nH]1)C(c1cccc3ccccc13)C1=C(N2)c2ccccc2C1=O (stereo not given)	Rab2A wt mod 79, Rac1 wt modul 74, Cdc42 wt 79
Cn1cc(C=C2C(=O)CC(C)(C)CC2=O)c2ccccc21	Rac1 act GTP bind 34.0, Rab2A wt mod 32.0, Rab7 wt modul 20.0, Rac1 wt modul 33.0, Cdc42 wt 31.0, HRas wt GTP bind 38.0
COc1cccc(C2CC(c3ccccc3OC)n3ncnc3N2)c1 (stereo not given)	none
O=C(N=Nc1c(O)[nH]c2ccc([N+](=O)[O-])cc12)c1cc(-c2ccccc2Cl)nc2ccccc12	none
CCN1CCN(c2nc3c(c(=O)n(C)c(=O)n3C)n2Cc2cccc3ccccc23)CC1	Rac1 wt modul 120.0[activator]
O=C(C#Cc1ccccc1)c1ccc([N+](=O)[O-])cc1	Rac1 act GTP bind 77
Cc1ccc(NC(=S)NNC(=O)c2c(Cl)c(C)nn2C)cc1	none
CN(C)S(=O)(=O)c1ccc(C(=O)NNc2nc(-c3ccccc3)c3cc(Br)ccc3n2)cc1	Rac1 wt modul 78.0
CCOC(=O)c1c2c3c(c(Cl)ccc3[nH]c1=O)C(=O)c1ccccc1-2	Rac1 act GTP bind 65.0, Rab2A wt mod 44.0, Rac1 wt modul 45.0, Cdc42 wt 41.0, HRas wt GTP bind 44.0
COc1ccc(C(=O)N[C@H](C(=O)OCc2cc(=O)oc3cc(C)ccc23)C(C)C)cc1	Rac1 act GTP bind 33, Rab2A wt mod 31, Rab7 wt modul 20, Rac1 wt modul 33, Cdc42 wt 33, HRas wt GTP bind 37
Cc1cc(NS(=O)(=O)c2ccccc2)c(C)c(Cl)c1O	none
Cc1c(Cl)cccc1NS(=O)(=O)c1ccc2c(c1)C1C=CCC1C(c1ccc(C(=O)O)cc1)N2 (stereo not given)	Rac1 act GTP bind 73, Cdc42 wt 78
O=C(/C=C/c1ccccc1)NC(NC(=S)Nc1ccc(C(=O)O)cc1)C(Cl)(Cl)Cl (stereo not given)	Rab2A wt mod 79
Nc1nonc1C(=O)N/N=C/c1ccc(-c2cccc(C(=O)O)c2)o1	none
CN(/N=C/c1ccc(Br)o1)C1=NS(=O)(=O)c2ccccc21	Rac1 wt modul 77
S=c1[nH]nc(-c2ccco2)n1-c1ccccc1Cl	Rac1 act GTP bind 79.0, Rac1 wt modul 77.0, Cdc42 wt 79.0
Cc1ccc(OCc2cnc(Cl)s2)c(C)c1	none
O=C(CCc1nc2ccccc2[nH]c1=O)OCC(=O)N1CCc2ccccc21	Rac1 wt modul 130[activator]
Cc1cc(C)n2nc(SCCOc3ccccc3F)nc2n1	Rab2A wt mod 71, Rac1 wt modul 74, Cdc42 wt 66, HRas wt GTP bind 71
Cc1ccc(-n2c3nc(=O)[nH]c(=O)c-3cc3cc([N+](=O)[O-])ccc32)cc1	Rac1 wt modul 77
COc1ccc(CNc2nc3c(c(=O)n(Cc4ccc(Cl)cc4)c(=O)n3C)n2C)cc1	Rab2A wt mod 78, Cdc42 wt 79
CC1(C)Cc2c(sc(NC(=S)NC(=O)c3ccccc3)c2C(=O)O)CO1	Rac1 act GTP bind 63, Rab2A wt mod 69, Rac1 wt modul 70, HRas wt GTP bind 67 (no result: Rab7 wt modul, Cdc42 wt)
OC(CNCCC1C=Nc2ccccc21)Cn1c2ccc(Cl)cc2c2cc(Cl)ccc21 (stereo not given)	Rac1 wt modul 144[activator]
COc1ccc(-c2nnc3sc(-c4ccco4)nn23)cc1OC	none
COc1ccc(/C=C2\SC(=S)N(CCCC(=O)NNC(=O)c3ccccc3O)C2=O)cc1	Rac1 wt modul 79, Cdc42 wt 78
Cc1cc(NC(=O)c2cccc(C(=O)Nc3cc(C)on3)n2)no1	Cdc42 wt 79.0
CC(=O)N1CCC2(CC1)C/C(=N\NC(=S)Nc1ccc(C)cc1)c1cc(O)ccc1O2	none
Cc1ccc2c(c1)N(C(=O)CCC(=O)O)CCO2	none
COc1cc2[nH]c(=O)n(C3CCCCC3)c(=O)c2cc1OC	none
O=C(NC1CCCCCC1)c1cc(=O)[nH]c2ccc(S(=O)(=O)N3CCOCC3)cc12	none

High-throughput results as filed in PubChem.
